Assay outcomes deposited in PubChem BioAssay by Broad Institute.
PrP 5UTR inh = inhibition of PrP 5' UTR reporter expression | cell-based PrP 5' UTR mRNA reporter, plate reader | inhibition, % (concentration not given with the values) | 0.35% of 340,000 active | AID 488862, 2010; in the data active means inhibition above about 52%; further: 0 = median of the neutral control wells
Yp Topo-I inh = Yersinia pestis topoisomerase I inhibitors, primary screen, biochemical, cleavage product accumulation, plate reader, single point | DNA topoisomerase I (Yersinia pestis CO92) | Y. pestis Topo-I cleavage product accumulation | activity, % at 10 µM | 0.064% of 360,000 active | AID 504884, 2011; in the data active means activity above about 50%, passing the limit was not always enough
Mtb BioA inh = M. tuberculosis BioA enzyme inhibitors, primary screen, biochemical, plate reader, single point, HTS; 7,8-diaminopelargonic acid synthase BioA (Mycobacterium tuberculosis); purified M. tuberculosis BioA enzyme; inhibition, % at 9.99 µM; 0.096% of 360,000 active; AID 602481, 2012; in the data active means inhibition above about 40%
PfHsp40 rescue = rescue of yeast from PfHsp40 toxicity, primary screen, S. cerevisiae, ATP luminescence; 0.68% of 340,000 active; S. cerevisiae expressing PfHsp40, growth rescue; AID 504582, 2011; growth rescue, % at 12.5 µM; in the data active means growth rescue above about 28%, passing the limit was not always enough;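 further: yeast W303a lacking pdr1 and pdr3 grown in galactose medium; growth measured after three days at 30 °C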
FadD28 FP inh = inhibitors of FadD28 bisubstrate probe binding, primary screen, biochemical, fluorescence polarization, single point; Mycobacterium tuberculosis FadD28 fatty-acid-AMP ligase; inhibition, % at 12.5 µM; 0.22% of 360,000 active; in the data active means inhibition above about 8.5%, passing the limit was not always enough
The depositor's hits bear a star; ? = inconclusive; . = no result shown; ! = a repeat was not active. This is a sample that favours compounds with a hit; in the whole collection about 1.1% have one here.

SMILES	PrP 5UTR inh	Yp Topo-I inh	Mtb BioA inh	PfHsp40 rescue	FadD28 FP inh
O=C(N[C@H]1CC[C@@H](CC(=O)N2CCCCC2)O[C@H]1CO)c1ccc2c(c1)OCO2	.	.	4.9	.	.
COC(OC)c1ccnc(-c2ccc(OC(C)=O)cc2)n1	-17.7	2.4	.	51.7*	0.5
O=C(Nc1cccc(Cl)c1)Nc1cccc(Cl)c1	-27.4	2.8	-1.5	-1.0	-1.5
C[C@H]1CCCCO[C@H](CN(C)CC2CCCCC2)[C@@H](C)CN([C@@H](C)CO)C(=O)c2cc(NC(=O)Nc3cccc4ccccc34)ccc2O1	.	.	-5.5	.	.
CCCn1c(SCC(=O)N2CCN(c3ccccc3)CC2)nc2ccccc2c1=O	-4.7	16.7	1.4	1.4	1.5
CN(C)c1ccc(C=C2C=Cc3ccccc32)cc1	-10.2	-6.2	-1.6	-0.7	1.1
O=C(C[C@@H]1C[C@H]2c3cc(NC(=O)Nc4ccc(F)cc4)ccc3O[C@H]2[C@H](CO)O1)NC1CCCC1	.	.	0.2	.	.
COc1cc(C(=O)NC(=S)NNC(=O)c2cnccn2)cc(OC)c1OC	-21.1	0.0	-0.9	132.0*	0.4
O=C(Nc1ccc2c(c1)CCC2)c1cc2ccccc2o1	-136.9	10.1	-1.9	132.3*	-7.4
COc1cc(/C=C2\SC(=Nc3ccccc3)NC2=O)cc(Cl)c1O	-22.4	-13.2	-12.9	0.9	5.7
CN1C(=O)c2cc(NS(=O)(=O)c3ccc(Cl)cc3)ccc2OC[C@H]2O[C@@H](CC(=O)N3CCc4ccccc4C3)CC[C@@H]21	.	.	-2.9	.	.
COc1ccc2c(c1)[C@H]1[C@H](CO2)[C@H](c2ccccc2)[C@]2(C)C(=O)Nc3ccc(Cl)cc3C(=O)N12	-63.0	3.9	-3.5	267.6*	-5.8
CC1SCC(=NOCc2c(Cl)cccc2Cl)CS1 (configuration not stated)	-19.2	3.7	-0.7	59.1*	0.0
CC(SCc1cc(=O)n2c([nH]c3ccccc32)c1C#N)C(=O)O (configuration not stated)	-32.3	1.2	-0.4	0.7	10.3*
C[C@@H]1CCCCO[C@@H](CN(C)Cc2ccc(C(=O)O)cc2)[C@H](C)CN([C@@H](C)CO)C(=O)c2cc(NC(=O)NC3CCCCC3)ccc2O1	.	.	-1.9	.	.
COC(=O)c1c(NC(=O)CSc2nnc(CNc3ccc(Cl)cc3)o2)sc(C)c1C	-6.9	1.3	0.3	50.7*	-1.0
O=C(OCCN1CCCC1)C1(c2ccccc2)CCCC1	-14.2	-10.4	-0.3	49.6*!	-5.6
CCCn1nc([N+](=O)[O-])c(C(C#N)c2nc3ccccc3s2)c(Cl)c1=O (configuration not stated)	-5.7	-3.4	8.4	?	25.7*
O=C(C[C@H]1C[C@H]2c3cc(NC(=O)Cc4ccncc4)ccc3O[C@H]2[C@@H](CO)O1)NCc1ccc(-c2ccccc2)cc1	.	.	0.1	.	.
C[C@@H]1CN([C@H](C)CO)C(=O)c2cc(C#CC3CCCC3)cnc2O[C@@H]1CN(C)S(=O)(=O)c1cccc(F)c1	.	.	-0.9	.	.
COc1cc(OC)c(-c2c3cc(O)c(=O)cc-3oc3cc(O)c(O)cc23)cc1OC	-32.7	-6.4	.	228.5*	39.0*
COc1ccccc1-n1c(SCC(=O)N(C)C2CCS(=O)(=O)C2)nc2ccccc2c1=O (configuration not stated)	-29.6	-3.5	?	0.6	-1.5
COc1cccc(NC(=O)Cn2c(=O)oc3ccccc32)c1	5.9	-4.3	.	0.6	38.9*
O=c1n(Cc2ccc(Cl)cc2)c2sc3c(c2c2ncnn12)CCCC3	-12.1	57.2*	13.0	23.0	0.5
COCCNC(=O)C[C@@H]1CC[C@@H](NC(=O)NC2CCCCC2)[C@H](CO)O1	.	.	-2.1	.	.
SMILES	PrP 5UTR inh	Yp Topo-I inh	Mtb BioA inh	PfHsp40 rescue	FadD28 FP inh
O=C(C[C@@H]1CC[C@@H]2[C@H](COC[C@H](O)CN2S(=O)(=O)c2cccc(Cl)c2)O1)NCCCN1CCOCC1	.	.	-1.1	.	.
O=C(c1ccc(N2CCOCC2)cc1)N1CCCC(Nc2ccccc2)C1 (configuration not stated)	-7.7	6.2	-0.9	-0.1	0.1
CCC(=O)Nc1ccc2c(c1)OC[C@H](C)N(C(=O)c1ccccn1)C[C@H](C)[C@@H](OC)CN(C)C2=O	.	.	-1.9	.	.
COc1ccc(S(=O)(=O)Nc2cccc3c2O[C@@H](CN(C)C(=O)Nc2ccc(C(F)(F)F)cc2)[C@H](C)CN([C@H](C)CO)C3=O)cc1	.	.	1.6	.	.
CCC(=O)N(C)C[C@H]1Oc2cc(C#Cc3ccncc3)ccc2S(=O)(=O)N([C@@H](C)CO)C[C@H]1C	.	.	-1.7	.	.
O=C(C[C@@H]1CC[C@@H](NC(=O)Nc2cc(F)ccc2F)[C@H](CO)O1)Nc1ccccc1	.	.	-0.7	.	.
CCCCn1c(=O)c(C(=O)NCc2ccncc2)c(O)c2ccccc21	-6.4	33.8	-0.1	219.1*	-3.6
Fc1ccc2nc3[nH]c4ccccc4c3nc2c1	-99.8	0.9	-1.2	47.4*	-2.8
O=[N+]([O-])c1cc(CN2CCN(c3cccc(C(F)(F)F)c3)CC2)c2cccnc2c1O	7.8	.	.	48.1*	.
CCN(CCCNc1cc2c(c(N)c1S(=O)(=O)O)C(=O)c1ccccc1C2=O)c1ccccc1	.	8.7	-1.2	.	29.0*
O=c1c(O)c(-c2cc(O)c(O)c(O)c2)oc2cc(O)cc(O)c12	-24.2	-21.3	0.0	7.7	13.5*
CC(=O)c1ccc(C(=O)N(C)C2CCCN(Cc3ccccc3F)C2)s1 (configuration not stated)	0.8	-4.6	75.3*	-0.2	-2.7
CCC(Oc1ccc(Br)cc1Cl)C(=O)Nc1nnc(C2CC2)s1 (configuration not stated)	-4.8	23.7	1.3	60.1*	-4.9
CC1CCN(c2oc(Cc3cccc4ccccc34)nc2C#N)CC1	-7.5	54.8*	-0.5	?	2.6
C[C@H]1CC[C@@H]2[C@@H](C)[C@H]3[C@H](C[C@H]4[C@@H]5CC=C6C[C@@H](O[C@@H]7O[C@H](CO)[C@H](O)[C@H](O[C@@H]8O[C@H](CO)[C@@H](O)[C@H](O)[C@H]8O)[C@H]7O[C@@H]7O[C@@H](C)[C@H](O)[C@@H](O)[C@H]7O)CC[C@]6(C)[C@H]5CC[C@]34C)N2C1	-51.0	5.7	-1.5	-1.3	-3.7
Cc1noc(C)c1S(=O)(=O)Nc1ccc2c(c1)C(=O)N([C@H](C)CO)C[C@@H](C)[C@@H](CN(C)C(=O)NC(C)C)OCCCC[C@@H](C)O2	.	.	-0.3	.	.
CN1CCN(C(=O)C[C@H]2C[C@@H]3c4cc(NC(=O)Cc5ccncc5)ccc4O[C@@H]3[C@@H](CO)O2)CC1	.	.	0.8	.	.
COc1ccc(NC(=O)Cn2nnc(-c3ccccc3NC(=O)c3cccs3)n2)cc1	-18.2	20.0	-1.1	64.7*	-4.0
